Assay outcomes: PubChem, several laboratories
HSF1 inhib = HSF1 inhibition. 300,000 tested, 0.77% active. NIH3T3-HGL HSE-luciferase, MG132-induced, luminescence 8 h; active compounds read low. activity change, negative = inhibition, % at 7.5 µM (by protocol);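 active = more than half of replicate wells show activity change below -50%, luminescence cut by over half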;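 note: luciferase reports HSF-1 transcriptional activity via heat shock element; 0% = median of DMSO wells and -100% = zero luminescence signal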
Dyrk1A ADPGlo = inhibitors of rat Dyrk1A kinase; Q63470; ADP-Glo luminescence, NFATc1 peptide; inhibition, % at 12.5 µM; 310,000 tested, 0.43% active; AID 504441; in the data active = inhibition above about 50%;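 note: plate controls were vehicle with enzyme for no effect and no enzyme for full effect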
GC-B act = GC-B (human) receptor activation; P20594; HEK293-GC-B cells, CNP EC30, cGMP TR-FRET; 0% at EC30 CNP, 100% saturating CNP; activation, % at 10 µM; 370,000 tested, 0.11% active; AID 1920062;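 active = activation at 10 µM reaching about 35% in either raw or pattern-adjusted values, limit read from the data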
Target sequence (P20594 whole entry, looked up): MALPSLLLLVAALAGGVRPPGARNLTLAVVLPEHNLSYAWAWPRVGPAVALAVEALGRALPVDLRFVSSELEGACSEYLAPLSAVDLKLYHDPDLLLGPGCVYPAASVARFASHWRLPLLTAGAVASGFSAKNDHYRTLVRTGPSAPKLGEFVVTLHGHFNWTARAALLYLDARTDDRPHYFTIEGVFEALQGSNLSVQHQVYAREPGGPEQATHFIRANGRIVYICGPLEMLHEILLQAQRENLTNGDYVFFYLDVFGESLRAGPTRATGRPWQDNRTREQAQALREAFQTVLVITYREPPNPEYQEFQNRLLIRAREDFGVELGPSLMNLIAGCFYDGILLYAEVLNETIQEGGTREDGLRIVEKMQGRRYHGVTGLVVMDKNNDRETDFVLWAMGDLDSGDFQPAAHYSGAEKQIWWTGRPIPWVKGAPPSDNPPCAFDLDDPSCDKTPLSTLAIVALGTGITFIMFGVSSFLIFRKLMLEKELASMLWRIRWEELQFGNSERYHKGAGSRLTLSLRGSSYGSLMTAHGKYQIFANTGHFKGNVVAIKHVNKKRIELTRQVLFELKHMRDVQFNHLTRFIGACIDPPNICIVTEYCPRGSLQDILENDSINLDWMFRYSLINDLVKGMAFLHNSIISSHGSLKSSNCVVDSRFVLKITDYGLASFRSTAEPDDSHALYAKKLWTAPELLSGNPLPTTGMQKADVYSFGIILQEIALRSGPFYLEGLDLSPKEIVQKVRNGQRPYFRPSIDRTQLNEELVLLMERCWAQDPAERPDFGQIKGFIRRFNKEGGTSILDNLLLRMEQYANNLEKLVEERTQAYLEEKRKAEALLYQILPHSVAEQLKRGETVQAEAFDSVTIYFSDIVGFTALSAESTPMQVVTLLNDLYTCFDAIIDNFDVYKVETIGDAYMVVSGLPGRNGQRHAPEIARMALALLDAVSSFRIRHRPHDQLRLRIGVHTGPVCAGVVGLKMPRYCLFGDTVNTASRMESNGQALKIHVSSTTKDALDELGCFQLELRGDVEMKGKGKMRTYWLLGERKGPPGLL
GC-A act = GC-A (human) enzyme activation; P16066; activation, % at 10 µM; HEK293 GC-A cells, cGMP TR-FRET, EC30 ANP; 0% at EC30 ANP, 100% saturating ANP; 370,000 tested, 0.14% active; in the data active = activation above about 40%
HSF1 activator = increases HSF-1 driven luciferase reporter signal | NIH3T3-HGL HSF-1 luciferase reporter, MG132, 8 h; 100% = twice DMSO control signal | activation, % at 9 µM | 300,000 tested, 1.7% active;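 active = mean replicate activation of at least 50% with a set share of replicates each reaching 50%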;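 note: 0% = median of the neutral control wells and 100% = twice that signal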
aDG glyco up = increases alpha dystroglycan glycosylation; Pro5-aDG cells, alpha-DG glycosylation AlphaScreen (IIH6); 0% Pro5, 100% B10-LARGE cell signal; activation, % at 10 µM; 360,000 tested, 0.22% active; AID 624168;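 active = activation of at least 8% versus controls, or a plate z-score of at least 8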;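 note: Pro5 are CHO cells carrying HIG-tagged alpha-DG that lacks glycosylation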
An asterisk follows results filed as active. Shown are actives, neighbours in structure and some others; about 2.5% of the full set was active somewhere.

What do the screens show for `C#CCN(C[C@H]1[C@H](OC(=O)Nc2cccs2)[C@H](OC(=O)Nc2cccs2)CN(C(=O)OC(C)C)N1C(=O)OC(C)C)S(=O)(=O)c1ccc(C)cc1`?
GC-B act: -7; GC-A act: -4

Results for CC1(C)C2CCC1(CS(=O)(=O)N1CCCC1C(=O)O)C(=O)C2 (stereo unspecified) ?
Dyrk1A ADPGlo: 0; GC-B act: 6; GC-A act: 0; aDG glyco up: 0

What do the screens show for `CC(=O)OCCCNc1cc(Sc2nc3ccccc3s2)c2nonc2c1[N+](=O)[O-]`?
HSF1 inhib: -79*; Dyrk1A ADPGlo: 0; HSF1 activator: -77; aDG glyco up: 0

How did CN(Cc1ccc(F)cc1)C(=O)CNC(=O)c1cccs1 do in these assays?
Dyrk1A ADPGlo: 0; GC-B act: 2; GC-A act: 2; aDG glyco up: 0

How did CC(=O)Nc1ccc(C2=NN(CC#N)C(=O)SC2)cc1 do in these assays?
HSF1 inhib: -6; Dyrk1A ADPGlo: 0; GC-B act: 6; GC-A act: 0; HSF1 activator: -14; aDG glyco up: 0

What do the screens show for `Cc1ccc(NC2=C(Cl)C(=O)c3ccccc3C2=O)cc1`?
HSF1 inhib: 30; Dyrk1A ADPGlo: 3; GC-B act: -1; GC-A act: 6; HSF1 activator: 50; aDG glyco up: -1

How did CC(=O)Nc1ccc2nc(NC(=O)c3ccc([N+](=O)[O-])s3)sc2c1 do in these assays?
HSF1 inhib: 1; HSF1 activator: 7

What do the screens show for `CC(=O)c1ccc(N=C2C(=O)Nc3ccccc32)cc1`?
HSF1 inhib: 47; Dyrk1A ADPGlo: -5; GC-B act: -2; GC-A act: 3; HSF1 activator: 62*; aDG glyco up: 0

How did Cc1ccc2c(c1)N(Cc1ccccc1)C(=O)C(C)O2 (stereo unspecified) do in these assays?
GC-B act: -2; GC-A act: -4; aDG glyco up: 0

How did Cc1nc2cc(NC(=O)Nc3cccc([N+](=O)[O-])c3)ccc2n1C do in these assays?
HSF1 inhib: 27; Dyrk1A ADPGlo: 1; GC-B act: 3; GC-A act: 8; HSF1 activator: 54*; aDG glyco up: 0

How did O=c1cc(COc2ncnc3c(Cl)cc(Cl)cc23)nc2sccn12 do in these assays?
HSF1 inhib: -4; Dyrk1A ADPGlo: -3; GC-B act: -1; GC-A act: 0; HSF1 activator: -5; aDG glyco up: 0

How did C=Cc1cccc(NC(=O)COc2ccccc2)c1 do in these assays?
HSF1 inhib: 23; Dyrk1A ADPGlo: 1; GC-B act: -8; GC-A act: 3; HSF1 activator: 57*; aDG glyco up: 0

Results for C=CCn1c(C)cc(C(=O)Cn2ncc(Cl)c(Cl)c2=O)c1C ?
HSF1 inhib: 41; Dyrk1A ADPGlo: -3; GC-B act: 49*; GC-A act: 38; HSF1 activator: inconclusive; aDG glyco up: 0

How did CCOC(=O)c1c(C(F)(F)F)cc(-c2ccc(F)cc2)nc1C do in these assays?
HSF1 inhib: 6; Dyrk1A ADPGlo: -5; GC-B act: -3; GC-A act: -3; HSF1 activator: -21; aDG glyco up: 0

What do the screens show for `CCCS(=O)(=O)c1cnc(C2COc3ccccc3O2)nc1N` (stereo unspecified)?
HSF1 inhib: -80*; Dyrk1A ADPGlo: 15; GC-B act: 1; GC-A act: 3; HSF1 activator: -83; aDG glyco up: 0

What do the screens show for `COc1ccc(C(=O)Cn2c(C(=O)/C=C/c3ccccc3)nc3ccccc32)cc1`?
HSF1 inhib: 225; Dyrk1A ADPGlo: 4; GC-B act: 5; GC-A act: -5; HSF1 activator: 341*; aDG glyco up: 0

How did CCOC(=O)CSC1=C(C#N)C(c2ccccc2OC)CC(=O)N1 (stereo unspecified) do in these assays?
HSF1 inhib: 5; Dyrk1A ADPGlo: -2; GC-B act: 9; GC-A act: 2; HSF1 activator: 33; aDG glyco up: 0

How did CC(/C=C\c1ccccc1)=C/C(=O)O do in these assays?
HSF1 inhib: -4; Dyrk1A ADPGlo: -1; GC-B act: 2; GC-A act: 5; HSF1 activator: -5; aDG glyco up: 0

Results for COc1ccccc1N1CCN(C(c2ccc(N(C)C)cc2)c2nnnn2CCc2ccccc2)CC1 (stereo unspecified) ?
HSF1 inhib: -72*; Dyrk1A ADPGlo: -2; GC-B act: 11; GC-A act: -3; HSF1 activator: -78; aDG glyco up: 0

How did CCn1c(=O)cc(SCC(=O)N2CCN(C3CCCCC3)CC2)c2ccccc21 do in these assays?
HSF1 inhib: 30; Dyrk1A ADPGlo: 6; GC-B act: -2; GC-A act: -10; HSF1 activator: 62*; aDG glyco up: 0

Results for O=[N+]([O-])c1cccnc1NCCc1c[nH]c2ccccc12 ?
HSF1 inhib: 24; Dyrk1A ADPGlo: 7; GC-B act: -1; GC-A act: -5; HSF1 activator: 54*; aDG glyco up: 0

Results for COC(=O)c1ccc2nc(-c3ccc(F)cc3)c(Cc3cccc(F)c3)n2c1 ?
GC-B act: 39*; GC-A act: 28; aDG glyco up: 1

Results for O=C(CCc1ccccc1)NNC(=O)Nc1ccc(Br)cc1 ?
HSF1 inhib: 15; Dyrk1A ADPGlo: -5; GC-B act: -5; GC-A act: 8; HSF1 activator: 24; aDG glyco up: 0

Results for COC(=O)CNC(=O)Cn1ccc2ccccc2c1=O ?
HSF1 inhib: -26; Dyrk1A ADPGlo: 3; GC-B act: 3; GC-A act: 6; HSF1 activator: -39; aDG glyco up: 0

How did CCC1(CC)NC(=O)N(CC(=O)OCC(=O)Nc2ccc(OC(F)(F)F)cc2)C1=O do in these assays?
GC-B act: -1; GC-A act: 0; aDG glyco up: 0

How did COc1ccc(/C=C/C(=O)c2ccccc2)c(OC)c1 do in these assays?
HSF1 inhib: 31; Dyrk1A ADPGlo: -3; GC-B act: -5; GC-A act: -2; HSF1 activator: 72*; aDG glyco up: 0

Results for CC(=O)Nc1ccc(S(=O)(=O)NCc2ccc(C(=O)NCc3ccc(Cl)cc3)cc2)cc1 ?
HSF1 inhib: -1; Dyrk1A ADPGlo: -2; GC-B act: -5; GC-A act: -2; HSF1 activator: -6; aDG glyco up: 0

Results for Cc1ccc(-n2cc(CN3CCNC(=O)CC3)c(-c3cccc(C)c3)n2)cc1 ?
Dyrk1A ADPGlo: -4; GC-B act: -3; GC-A act: -3; aDG glyco up: -1

Results for Cc1ccc(-c2cc(C(=O)N3CCN(c4ncccn4)CC3)c3cc(Br)ccc3n2)o1 ?
HSF1 inhib: 47; GC-B act: -1; GC-A act: -3; HSF1 activator: 76*; aDG glyco up: -1
